# Inconclusive results are not listed. Activity calls are given as the source filed them. The call rests on the fitted dose curve; tested in HEK293 reporter line.
# Experiment: qHTS for Inhibitors of the Functional Ribonucleoprotein Complex (vRNP) of Lassa (LASV) Arenavirus: LASV Primary Screen - GLuc reporter signal (AID 1347082); further: nearly all actives have a fitted effect of over 60% in size
# Conditions: LASV minigenome vRNP, Gaussia luciferase reporter; series mostly up to 57.5 µM; activity change, negative = inhibition: at the top concentration
# On the % scale 0 is the no-effect control and ±100 the full control effect.
Structure (SMILES),"activity change, negative = inhibition",Potency
Cc1cc2c(cc1S(N)(=O)=O)S(=O)(=O)CCC2,-3.95% (inactive),
Cc1ccsc1/C=C/C1=NCCCN1C,2.69% (inactive),
C[C@H]1O[C@@H](n2cc(F)c(=O)[nH]c2=O)[C@H](O)[C@@H]1O,9.14% (inactive),
CN(CC1(C)CCCO1)S(=O)(=O)c1ccc(Cl)c(S(N)(=O)=O)c1 (stereo not drawn),6.78% (inactive),
CCCc1nn(C)c2c(=O)[nH]c(-c3cc(S(=O)(=O)N4CCN(C)CC4)ccc3OCC)nc12,,inactive
O=C(O)c1ccccc1Nc1cccc(C(F)(F)F)c1,0.971% (inactive),
CS(=O)(=O)c1ccc([C@@H](O)[C@@H](CO)NC(=O)C(Cl)Cl)cc1,,inactive
Cc1scc2c1N(C(=O)CN1CCN(C)CC1)c1ccccc1NC2=O,,inactive
CC(=O)O[C@@H]1CC2C3CCc4cc(OC(=O)c5ccccc5)ccc4C3CCC2(C)[C@H]1OC(C)=O (stereo partly drawn),-12.2% (inactive),
CCCCCC=CCC=CCCCCCCCC(=O)OCC,-3.49% (inactive),
C[N+]1(C)[C@@H]2CC(OC(=O)[C@H](CO)c3ccccc3)C[C@H]1[C@@H]1O[C@@H]12 (stereo partly drawn),-4.21% (inactive),
CC(C(=O)O)c1ccc2c(c1)[nH]c1ccc(Cl)cc12 (stereo not drawn),12% (inactive),
O=C(O)c1[nH]n(-c2ccc(S(=O)(=O)O)cc2)c(=O)c1N=Nc1ccc(S(=O)(=O)O)cc1,-1.46% (inactive),
Cc1ncc(CO)c(CN)c1O,0.186% (inactive),
CNCCCC12CCC(c3ccccc31)c1ccccc12,,inactive
C/C(=C(\CCO)SS/C(CCO)=C(\C)N(C=O)Cc1cnc(C)nc1N)N(C=O)Cc1cnc(C)nc1N,-1.29% (inactive),
NC1CCN(c2cccc(Cl)n2)CC1,,inactive
CCC[C@@H]1C[C@@H](C(=O)N[C@@H]([C@H]2O[C@H](SC)[C@H](O)[C@@H](O)[C@H]2O)[C@@H](C)O)N(C)C1,,inactive
Nc1ccc(/C=C/c2ccc(N)cc2S(=O)(=O)O)c(S(=O)(=O)O)c1,-2.51% [at 0.757 µM] (inactive),

Structure (SMILES),"activity change, negative = inhibition",Potency
Nc1ccc(S(=O)(=O)NCc2ccccc2)cc1,-5.66% (inactive),
CC(C)NCC(O)c1cc(O)cc(O)c1 (stereo not drawn),,inactive
CC(CCc1ccccc1)NCC(O)c1ccc(O)c(C(N)=O)c1 (stereo not drawn),5.97% (inactive),
Cc1ccccc1C(=O)N1CC/C(=N\OS(=O)(=O)O)c2ccc(Cl)cc21,4.46% (inactive),
O=C(CO)[C@@H](O)[C@H](O)[C@@H](O)CO,-7.76% (inactive),
CCCCCCCCCCCC(=O)[O][Sn]([CH2]CCC)([CH2]CCC)[O]C(=O)CCCCCCCCCCC,4.35% (inactive),
COCCOC(=O)C1=C(C)NC(C)=C(C(=O)OC(C)C)C1c1cccc([N+](=O)[O-])c1 (stereo not drawn),,inactive
CC(C)(Sc1cc(C(C)(C)C)c(O)c(C(C)(C)C)c1)Sc1cc(C(C)(C)C)c(O)c(C(C)(C)C)c1,,inactive
CCC(C(=O)NC(=O)NC(C)=O)c1ccccc1 (stereo not drawn),0.881% (inactive),
NC(Cc1ccc(Cl)cc1)C(=O)O (stereo not drawn),,inactive
COc1ccc2cc([C@H](C)C(=O)O)ccc2c1,,inactive
FC1(F)C(F)(F)C(F)(F)C2(F)C(F)(F)C(F)(F)C(F)(F)C(F)(F)C2(F)C1(F)F (stereo not drawn),-0.533% (inactive),
OC[C@H]1O[C@H](O[C@]2(CCl)O[C@H](CCl)[C@@H](O)[C@@H]2O)[C@H](O)[C@@H](O)[C@H]1Cl,7.9% (inactive),
CC(C)C(=O)c1c(C(C)C)nn2ccccc12,,inactive
O=C(Cn1ccnc1[N+](=O)[O-])NCc1ccccc1,11.8% (inactive),
Cc1ccc(C(=O)c2ccc(CC(=O)O)n2C)cc1,-4.17% (inactive),
CCCCCCCC/C=C/C(=O)O,-5.24% (inactive),
CCCC(=O)O[C@]1(C(=O)COC(=O)CC)CC[C@H]2[C@@H]3CCC4=CC(=O)CC[C@]4(C)[C@H]3[C@@H](O)C[C@@]21C,-32.6% [at 24.7 µM] (inactive),
O=C(Oc1ccccc1)c1ccccc1O,0.0274% (inactive),

# Reference: PubChem BioAssay (NCATS)
